Measured values: PubChem BioAssay (NCATS)
Results filed as inconclusive are left out. Activity calls are given as the source filed them. Calls come from the whole dose curve; as a rule, active = well fitted inhibition curve with a large enough effect; inconclusive = small, poorly fitted or top-dose-only effect; inactive = flat fitted curve, though single readings scatter.

Experiments:
Experiment in all cases: qHTS profiling for inhibitors of Plasmodium falciparum proliferation (AID 504749); note: nearly all actives have a fitted effect of over 60% in size
[1] = test system: AA1029; conditions: P. falciparum in erythrocytes, SYBR Green DNA, 72 h; series mostly up to 28.7 µM
How it was run: (§1)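 Three-day growth assay of blood-stage parasites in erythrocytes (0.3% parasitemia, 2.5% hematocrit) at 37 C, 5% CO2, quantified by SYBR Green DNA staining after overnight detergent lysis.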

[2] = test system: CP191; conditions: P. falciparum in erythrocytes, SYBR Green DNA, 72 h; series mostly up to 28.7 µM
How it was run: as §1

[3] = test system: CP211; conditions: P. falciparum in erythrocytes, SYBR Green DNA, 72 h; series mostly up to 28.7 µM
How it was run: as §1

[4] = test system: CP215; conditions: P. falciparum in erythrocytes, SYBR Green DNA, 72 h; series mostly up to 28.7 µM
How it was run: as §1

[5] = test system: CP217; conditions: P. falciparum in erythrocytes, SYBR Green DNA, 72 h; series mostly up to 28.7 µM
How it was run: as §1

[6] = test system: CP252; conditions: P. falciparum in erythrocytes, SYBR Green DNA, 72 h; series mostly up to 12.8 µM
How it was run: as §1

[7] = test system: CP256; conditions: P. falciparum in erythrocytes, SYBR Green DNA, 72 h; series mostly up to 28.7 µM
How it was run: as §1

[8] = test system: CP291; conditions: P. falciparum in erythrocytes, SYBR Green DNA, 72 h; series mostly up to 28.7 µM
How it was run: as §1

[9] = test system: CP297; conditions: P. falciparum in erythrocytes, SYBR Green DNA, 72 h; series mostly up to 28.7 µM
How it was run: as §1

[10] = test system: CP315; conditions: P. falciparum in erythrocytes, SYBR Green DNA, 72 h; series mostly up to 28.7 µM
How it was run: as §1

[11] = test system: CP329; conditions: P. falciparum in erythrocytes, SYBR Green DNA, 72 h; series mostly up to 28.7 µM
How it was run: as §1

[12] = test system: CP335; conditions: P. falciparum in erythrocytes, SYBR Green DNA, 72 h; series mostly up to 12.8 µM
How it was run: as §1

[13] = test system: DIV17; conditions: P. falciparum in erythrocytes, SYBR Green DNA, 72 h; series mostly up to 28.7 µM
How it was run: as §1

[14] = test system: Dd2; conditions: P. falciparum in erythrocytes, SYBR Green DNA, 72 h; series mostly up to 28.7 µM
How it was run: as §1

[15] = test system: FAB9; conditions: P. falciparum in erythrocytes, SYBR Green DNA, 72 h; series mostly up to 28.7 µM
How it was run: as §1

[16] = test system: JCK; conditions: P. falciparum in erythrocytes, SYBR Green DNA, 72 h; series mostly up to 28.7 µM
How it was run: as §1

[17] = test system: N140; conditions: P. falciparum in erythrocytes, SYBR Green DNA, 72 h; series mostly up to 28.7 µM
How it was run: as §1

[18] = test system: PC15; conditions: P. falciparum in erythrocytes, SYBR Green DNA, 72 h; series mostly up to 28.7 µM
How it was run: as §1

[19] = test system: SC27B; conditions: P. falciparum in erythrocytes, SYBR Green DNA, 72 h; series mostly up to 28.7 µM
How it was run: as §1

[20] = test system: TAB165; conditions: P. falciparum in erythrocytes, SYBR Green DNA, 72 h; series mostly up to 28.7 µM
How it was run: as §1

Measured: Potency

C#CCN(C)[C@@H](C)Cc1ccccc1
inactive: [1] | [2] | [3] | [4] | [5] | [6] | [7] | [8] | [9] | [10] | [11] | [12] | [13] | [14] | [15] | [16] | [17] | [18] | [19] | [20]

C[C@@]12CC[C@H]3[C@@H](CC[C@@H]4C[C@H]5S[C@H]5C[C@]43C)[C@H]1CC[C@H]2O
inactive: [1] | [2] | [3] | [4] | [5] | [6] | [7] | [8] | [9] | [10] | [11] | [12] | [13] | [14] | [15] | [16] | [17] | [18] | [19] | [20]
